A549 tox: kills or reduces viability of A549 cells in Nrf2 counter-screen. AID 504648. Potency, µM (series often up to 46 µM), for inactives: top-dose activity change, negative = cytotoxicity, most hits filed as inhibitors. A549 ARE-Fluc cells, CellTiter-Fluor viability, 18-24 h. actives 0.16% (n = 390,000); also: % is scaled to controls: 0 for no effect and ±100 for the full control effect
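A549 ARE_Fluc cells in 5% FBS OPTI-MEM were exposed to compounds in concentration-response for 18-24 h at 37 deg C. Viability was read by CellTiter-Fluor fluorescence (Ex 405/Em 525) after 30 min, before the luciferase read.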
Nrf2 ARE act: activators of Nrf2 (ARE) signaling | AREc32 ARE-luciferase reporter (MCF7-derived line), luminescence, 24 h | Potency, µM (doses to about 46.1 µM), for inactives: top-dose activation, usual class: activators | actives 0.31% (n = 410,000) | AID 624171; also: % of control where 0% means no effect; nearly all actives have a fitted effect of over 65% in size
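ARE activation measured as luciferase luminescence (Steady-Glo, 30 min RT) in AREc32_Fluc cells after 24 hr compound exposure at 37 deg C, 5% CO2; cells seeded overnight at 1000/well in OPTI-MEM, 5% FBS.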
Nrf2 inh: inhibitors of Nrf2 signaling; Potency, µM (highest dose often 46 µM), without a hit: at the highest dose activity change, negative = inhibition, most hits filed as inhibitors; AID 504444; actives 2.1% (n = 360,000); A549 ARE-Fluc reporter, luciferase luminescence, 18-24 h; also: % is scaled to controls: 0 for no effect and ±100 for the full control effect; nearly all actives have a fitted effect of over 60% in size
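Cells were seeded and rested 2 h, then exposed to compounds for 18-24 h. CellTiter-Fluor was read first as a viability measure. BugLite was added 15 min before the final luminescent read of ARE-luciferase activity in A549 cells.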
Epigenetic reg: epigenetic control regulation, reporter derepression; murine LDR cells, GFP reporter derepression, 30 h; Potency, µM (doses to about 53.9 µM), without a hit: top-dose GFP activation, usual class: activators; actives 0.2% (n = 280,000); also: % of control where 0% means no effect; nearly all actives have a fitted effect of over 60% in size
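GFP-positive cell count by laser-scanning cytometry (objects 20–120 um) after 30 h, 37 C compound exposure of murine LDR cells; reporter is CMV-GFP integrated at a silenced locus, inducible by HDAC or DNMT inhibitors.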
PINK1 expr mod: changes PINK1 expression. Potency, µM (doses to about 76.6 µM), inactives show top-dose activation (PINK1 increase), hits mostly activators. actives 0.2% (n = 410,000). PINK1 immunofluorescence, high-content cytometry, 24 h; active = well fitted activation curve with a large enough effect; inconclusive = small, poorly fitted or top-dose-only effect; cell line not stated here; also: % of control where 0% means no effect; nearly all actives have a fitted effect of over 65% in size
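Measures PINK1 amount and localization on or inside mitochondria by immunofluorescence. Stable cells get compounds at 5 concentrations for 24 hours before fixation and staining; CCCP controls included.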
* hit, by the source's call; ? = inconclusive; / = no result given; [ ] = another dose, or the depositor's remark. Compounds with a hit are over-represented: about 2.4% of the library has one in this group of screens. Unless noted, calls follow the shape of the dose curve; as a rule, active = well fitted curve in the direction sought with a large enough effect; inconclusive = small, poorly fitted or top-dose-only effect, or another doubt; inactive = no such curve, though single readings can be large; an effect the other way counts as inactive or inconclusive. Potency is read from the fitted curve at half-maximal effect.

SMILES	A549 tox	Nrf2 ARE act	Nrf2 inh	Epigenetic reg	PINK1 expr mod
Cn1c(=O)n(C)c2cc(N3CCOCC3)c(NS(=O)(=O)c3ccc(Br)cc3)cc21	1%	11%	-15%	-1%	2%
CNc1nc(N/N=C/c2cc3c(cc2[N+](=O)[O-])OCO3)nc(Nc2ccccc2)n1	?	1%	18µM*	?	-2%
CCCCCCCCn1c(N2CCN(c3cccc(Cl)c3)CC2)nc2c1c(=O)[nH]c(=O)n2C	12%	0%	-13%	-2%	1%
Oc1ccc(CNc2ccc(C(F)(F)F)cc2F)c2cccnc12	0%	/	-17%	/	/
O=C(NCCc1ccccc1)c1ccc2c(c1)N(Cc1ccccc1Cl)C(=O)c1ccccc1S2	11%	4%	/	-1%	1%
Cc1ccc(C2=CC(C)(c3ccc(C)cc3)Nc3nc(C(F)(F)F)nn32)cc1 (stereo unspecified)	-6%	6%	?	-2%	11%
COc1ccc(NS(=O)(=O)c2ccc3oc(SC(C)C(N)=O)nc3c2)cc1 (stereo unspecified)	-3%	3%	23µM*	/	-3%
COc1ccc(OC)c(-c2csc(NC(=O)Cc3ccc(F)cc3)n2)c1	-2%	1%	?	/	2%
COc1ccccc1NS(=O)(=O)c1cc(NC(=O)c2ccc(Cl)nc2)ccc1N1CCCC1	-7%	2%	-24%	/	2%
CC(C)CNc1ncnc2onc(-c3ccc(Cl)cc3)c12	1%	0%	-8%	-1%	1%
COc1ccccc1Oc1nc2c(c(=O)n(C)c(=O)n2C)n1Cc1cccc(Br)c1	0%	0%	16µM*	-3%	2%
COc1cc(OC)cc(C(=O)N2CCCC(n3cc(C(=O)NCC(C)C)nn3)C2)c1 (stereo unspecified)	/	/	/	/	0%
C/C(=N\NC(=O)C(C)Oc1ccc([N+](=O)[O-])cc1)c1ccccn1 (stereo unspecified)	?	23%	6.5µM*	16µM*	-6%[38.3 µM]
O=C(NCc1nnc2n1CCN(Cc1cc3c(cc1Cl)OCO3)CC2)c1cccc(F)c1	/	/	/	/	-1%
COc1ccccc1NC(=O)c1ccc(NC(=O)c2cc3c(s2)CCC3)cc1	0%	2%	23µM*	0%	0%
O=C1c2ccccc2C(=O)N1c1cncc2ccccc12	4%	/	21%	/	/
COc1ccc(CCC(=O)OCC(=O)c2c(N)n(CC(C)C)c(=O)n(C)c2=O)cc1	-11%	0%	23µM*	/	-1%
COc1ccc2c(c1)c(CC(=O)Nc1ccc(C(C)=O)cc1)c(C)n2C(=O)c1ccc(Cl)cc1	?	6%	23µM*	0%	3%
CCOC(=O)c1ccc(NC(=O)c2ccc(CN3CCOCC3)cc2)cc1	?	4%	5.2µM*	-3%	-1%
C=CCOc1c(Br)cc(CNc2ccc(NC(=O)CCC)cc2)cc1OCC	-17%	3%	15µM*	1%	-1%
C=CC[C@@H](Cc1ccc(F)cc1)C(=O)OC[C@H]1CCCN1C(=O)[C@H](CC=C)CC(=O)N[C@H](CO)Cc1ccccc1	?	2%	23µM*	/	1%
COc1ccccc1C1CN(CCNC(=O)c2ccc3c(c2)OCCO3)Cc2ccccc2O1 (stereo unspecified)	/	/	/	/	1%
CC1(c2ccccc2)CC(C)(C)N2C(=O)C3(C(C#N)=C(N)Oc4cc(O)ccc43)c3cccc1c32 (stereo unspecified)	?	0%	21µM*	-8%	-3%[38.3 µM]
Cc1ccc(NC(=O)/C=C/c2ccc([N+](=O)[O-])s2)c(C)c1	?	1%	?	-1%	?
Cc1cc(-c2ccccc2)nc(N/N=C/c2ccc(O)cc2)n1	-8%	8.9µM*	-28%	/	11%
SMILES	A549 tox	Nrf2 ARE act	Nrf2 inh	Epigenetic reg	PINK1 expr mod
CCOC(=O)/C=C(\C)N1N=C(c2ccccc2)CC1c1ccccc1 (stereo unspecified)	-5%	13µM*	?	1%	0%
CCC1(C2CCN(C(=O)c3ccccc3C)CC2)NC(=O)N(CCc2scnc2C)C1=O (stereo unspecified)	/	/	/	/	0%
O=C(c1ccc(S(=O)(=O)N2CCCCCC2)cc1)N1CCCC(C(F)(F)F)C1 (stereo unspecified)	-3%	0%	-9%	/	0%
O=C(N/N=C/c1ccc([N+](=O)[O-])o1)C1CCCC1	?	-1%	16µM*	/	14%
CN(Cc1ccccc1)C(=O)c1ccc(CSc2nc3cccnc3n2Cc2ccccc2F)cc1	?	-1%	?	1%	-1%
COc1ccc2[nH]c3c(N4CCc5ccccc5C4)ncnc3c2c1	18µM*	-2%	16µM*	11%	-1%
CS(=O)(=O)N1CCc2cc(-c3csc(NC(=O)Cc4cccs4)n3)ccc21	-19%	3%	18µM*	-1%	-2%[38.3 µM]
Cc1cccc(NS(=O)(=O)c2cc(C(=O)O)ccc2Cl)c1	/	/	/	0%	/
COc1cc2c(cc1OC)C1=NC(=O)CN1C(SCc1ccccc1C)=N2	-15%	1%	9.2µM*	?	/
CCOC(=O)N1c2ccccc2Sc2ccccc21	-2%	-1%	-11%	0%	4%
COc1ccc(CCNC(=O)COc2ccc(S(=O)(=O)NC3CCCCC3)cc2Cl)cc1	?	0%	21µM*	2%	1%[38.3 µM]
COc1cc(NC(=O)CSc2nnnn2Cc2ccccc2)cc(OC)c1	17%	1%	0%	0%	-1%
Cc1ccc(C(=O)Nc2nnc(-c3ccco3)o2)cc1	13%	2%	3%	0%	2%
CCn1cc(C(=O)N2CCN(c3ccccc3OC)CC2)c(=O)c2cc(S(=O)(=O)N3CCC(C)CC3)ccc21	0%	1%	-16%	-1%	1%
Cc1sc(NC(=O)Cn2[nH]c(=O)c3ccccc3c2=O)nc1-c1ccccc1	-16%	0%[9.22 µM]	16µM*	?	4%
Cn1c(C2CCC2)nc2cc(C(=O)N3CCOc4ccccc4C3)cc(NC(=O)C3CCCO3)c21 (stereo unspecified)	/	/	/	/	1%
O=C(O)c1ccc(-c2nc(-c3ccccc3)c(-c3cccs3)[nH]2)cc1	-8%	-1%	-15%	-3%	-1%
CN(C)C(=O)OCc1c(-c2ccccc2)ncc2ccccc12	1%	-1%	-29%	/	0%
O=C(CCN=C1NS(=O)(=O)c2ccccc21)Nc1ccc(F)cc1Cl	10%	5%	9.2µM*	/	2%
O=C(O)c1ccc(Cl)c(S(=O)(=O)N2CCCCCC2)c1	?	0%	26µM*	-1%	/
O=C(Nc1ccc2ccccc2c1)c1ccccc1O	0%	0%	?	/	14µM*
N#C/C(=C\c1ccc(-c2nc3ccccc3s2)o1)C(N)=O	-4%	11µM*	?	0%	-4%
